Results: PubChem BioAssay AID623926 (Vanderbilt Specialized Chemistry Center, 2012)
The source made the active and inactive calls.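 How the source made its calls: active means compound whose M3 calcium response shifts with concentration, judged dose-dependent by the depositor; inactive means the rest, no dose-dependent response.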

Each molecule was assayed against Muscarinic acetylcholine receptor M3 (Homo sapiens) (UniProt P20309) (assay: human M3 receptor positive allosteric modulation, SAR follow-up, selectivity assay for M4 PAM optimization, CHO cells, calcium flux (AID 623926)). Conditions: CHO hM3 cells, Fluo-4 calcium flux, ACh EC20; series mostly up to 30 µM.

outcome, inactive:
Cc1nc2sc(C(=O)NCc3ccncc3)c(N)c2c(C)c1Cl
Cc1nc2sc(C(=O)NCc3cccc(F)c3F)c(N)c2c(C)c1Cl
COc1ccc(C)c2sc(NC(=O)c3ccncc3)nc12
Cc1nc2sc(C(=O)NCc3cccnc3)c(N)c2c(C)c1Cl
Cc1nc2sc(C(=O)NC3CC3)c(N)c2c(C)c1Cl
Cc1nc2sc(C(=O)NCCc3ccncc3)c(N)c2c(C)c1Cl
Cc1nc2sc(C(=O)NCc3ccncn3)c(N)c2c(C)c1Cl
Cc1nc2sc(C(=O)NCc3ccc4c(c3)OCO4)c(N)c2c(C)c1Cl
Cc1nc2sc(C(=O)NCc3nccs3)c(N)c2c(C)c1Cl
Cc1nc2sc(C(=O)NCc3ccccc3)c(N)c2c(C)c1Cl
